Screening data (PubChem)
This is a sample that favours compounds with a hit; in the whole collection about 5.9% have one here.
ATXN2 expr inh – ATXN2 expression inhibition; HEK-293 ATXN2-luciferase reporter, luminescence, 24 h; Potency, µM (titrated, usually from 57 µM), inactives show top-dose activity change, negative = inhibition, hits mostly inhibitors; 360,000 tested, 0.72% active; further: on the % scale 0 is the no-effect control and ±100 the full control effect; nearly all actives have a fitted effect of over 55% in size
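ATXN2-luciferase reporter cells (luciferase flanked by upstream and downstream ATXN2 gene portions) were treated 24 h at 37 °C with compounds at up to 57 uM. SteadyGlo luminescence gave expression; GF-AFC fluorescence gave viability.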
TGFb SMAD3 inh – inhibitors of TGF-b signaling | HepG2 CAGA-GFP TGF-b/SMAD3 reporter, GFP fluorescence, 18 h; TGF-beta stimulated, 500 pg/mL final | Potency, µM (highest dose often 46.1 µM), without a hit: at the highest dose activity, negative = inhibition, actives largely listed as inhibitors | 410,000 tested, 1.2% active; further: on the % scale 0 is the no-effect control and ±100 the full control effect; nearly all actives have a fitted effect of over 65% in size
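Smad-responsive CAGA-GFP expression was quantified in HEPG2 cells exposed to compounds and 500 pg/mL final TGF-beta for 18 h at 37 degrees C; unstimulated wells defined full inhibition.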
ATXN viability – cell viability loss in ATXN counter-screen. S2 cells (HEK-293 line with an ATXN2-luciferase reporter) viability, CellTiter-Fluor protease fluorescence, 24 h. AID 651635. 400,000 tested, 0.49% active. Potency, µM (titrated, usually from 56.7 µM), usual class: cytotoxic; further: nearly all actives have a fitted effect of over 40% in size
KB-3-1 cytotox – KB-3-1 parental cell cytotoxicity. AID 1347075. Potency, µM (top dose mostly 46.1 µM), hits mostly cytotoxic. KB-3-1 viability, CellTiter-Glo ATP luminescence, 72 h. 400,000 tested, 1.4% active; further: on the % scale 0 is the no-effect control and ±100 the full control effect; nearly all actives have a fitted effect of over 60% in size
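Cells are dispensed, compounds pinned in, plates held at 37 °C for 72 h, then CellTiter-Glo is added and luminescence read after 10 minutes. Cell line: parental KB-3-1 in phenol-red-free DMEM, 10% FBS.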
HepG2 viability – kills HepG2 cells in TGF-b inhibitor counter-screen; AID 588856; 410,000 tested, 0.76% active; HepG2 CAGA-GFP viability, ATP luminescence, 18 h; Potency, µM (top dose mostly 46.1 µM), for inactives: at the highest dose activity change, negative = cytotoxicity, most hits filed as cytotoxic
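CellTiter-Glo luminescence gave cytotoxicity after 18 hours at 37 degrees C. The cells were HepG2 CAGA-GFP in 1% FBS DMEM, stimulated with 500 pg/mL TGF-beta after compound addition. %Activity was normalised to no-cell wells (complete cell-killing) and DMSO (no toxicity), and curves were fitted and classified.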
KB-V1 cytotox – KB-V1 MDR subline cytotoxicity. Potency, µM (doses to about 46.1 µM), actives largely listed as cytotoxic. KB-V1 MDR cells viability, CellTiter-Glo, 72 h. 400,000 tested, 3.4% active; further: on the % scale 0 is the no-effect control and ±100 the full control effect; nearly all actives have a fitted effect of over 60% in size
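Potencies derive from concentration-effect curves fitted to normalized luminescence (CellTiter-Glo) of KB-V1 cells treated for 72 h at 37 degrees C in phenol-red-free DMEM containing 10% FBS.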
* marks the source's active call; other numbers are inactive results; i = inactive; ? = inconclusive; nt = no result given; ! = not confirmed by another sample. The call rests on the fitted dose curve; in most records, active means well fitted curve in the direction sought with a large enough effect; inconclusive means small, poorly fitted or top-dose-only effect, or another doubt; inactive means no such curve, though single readings can be large; an effect the other way counts as inactive or inconclusive. Potency means the concentration at half of the fitted maximal effect.

SMILES	ATXN2 expr inh	TGFb SMAD3 inh	ATXN viability	KB-3-1 cytotox	HepG2 viability	KB-V1 cytotox
Cn1nc(-c2cccnc2)nc2c(=O)n(C)c(=O)nc1-2	nt	2.2µM*	nt	?	2.8µM*	?
Cc1ccc(CN(Cc2cccn2-c2nnc(N3CCCC3=O)s2)C(=O)Nc2ccc(F)cc2)cc1	4%	-32%	i	i	0%	i
CCCCN(CCCC)CC(O)c1cc(Cl)cc2c1-c1ccc(Cl)cc1C2=Cc1ccc(Cl)cc1 (stereo not given)	-12%	-20%	nt	?	-8%	21µM*
Cc1cc2cc(CN(Cc3ccco3)S(=O)(=O)c3c(C)ccc4nsnc34)c(=O)[nH]c2cc1C	?	-3%	?	3.3µM*	1%	1.6µM*
Cc1cc2[nH]c(=S)[nH]c2cc1C	2%	-20%	i	?	-8%	i
Fc1ccc(/C=N/Nc2nnnn2-c2ccccc2)cc1	-26%	-12%	i	i	-7%	i
Cc1ncc2c(c1CNC(=O)c1ccc3c(c1)OCO3)CCN(C(=O)C1Cc3ccccc3O1)C2 (stereo not given)	nt	nt	i	nt	nt	nt
Cc1ccc2cc(CN(Cc3ccco3)C(=S)NCC3CCCO3)c(=O)[nH]c2c1C (stereo not given)	3%	-2%	i	i	1%	4.1µM*
CC(C)c1nc(C(=O)N2CCOc3ccc(CN4CCN(c5ccccn5)CC4)cc3C2)cs1	nt	nt	i	nt	nt	nt
Cc1cccc(C)c1-n1ncc(C(=O)Nc2ccc3c(c2)OCCO3)c1C1CCN(C(=O)OC(C)(C)C)CC1	3%	4%	i	i	-35%	i
CC(C)C(NS(=O)(=O)c1ccc2c(c1)oc(=O)n2C)C(=O)N1CCN(c2cccc(Cl)c2)CC1 (stereo not given)	-14%	?	i	i	-24%	i
c1ccc(CNc2ncnc3ccccc23)cc1	-26%	-3%	i	?	-4%	8.2µM*!
COCCn1c(=O)[nH]c2cc(C(=O)N3CCN(Cc4ccc5c(c4)OCO5)CC3)ccc2c1=O	-6%	-10%	i	i	-10%	i
O=C(Cc1ccc2c(c1)OCO2)N1CCOc2ccc(CN3CCOCC3)cc2C1	nt	nt	i	nt	nt	nt
COc1ccc(-c2cc(C3CCN(c4cc(Cl)nc(N)n4)CC3)[nH]n2)cc1	?	?	?	?	-30%	i
Cc1ccc(-c2csc3nc4c5ccccc5c(NCCCN(C)C)nn4c(=O)c23)cc1	-30%	?	i	?	14µM*	i
CCOC(=O)c1ccccc1NC(=O)CCc1nc(-c2ccc(C)cc2)no1	nt	3%	nt	nt	0%	nt
C=CCC[C@@H](Cc1ccc(F)cc1)C(=O)OC[C@@H](Cc1c[nH]c2ccccc12)NC(=O)[C@H](CC=C)CC(=O)N(CCO)Cc1ccccc1	?	?	nt	?	-17%	21µM*
Cc1ccc(/C=[N+](\[O-])c2ccc(N(C)C)cc2)c2nsnc12	?	7.9µM*	?	i	14µM*	i
COC(=O)CC1COc2ccccc2N1S(=O)(=O)c1ccc(OC)cc1 (stereo not given)	-22%	-21%	i	18µM*	-7%	?
CNS(=O)(=O)c1cccc(C(=O)OCC(=O)c2c(N)n(C)c(=O)n(C)c2=O)c1	14%	0%	i	i	15%	i
CCCNC(=O)c1cc2c(c(-c3cccc(-c4ccccc4F)c3)n1)[C@@H](CCO)N(C(=O)CC1CC1)C2	?	nt	?	?	nt	23µM*
O=C(c1ccc2c(c1)OCO2)N(Cc1cc2ccc(F)cc2nc1N1CCC(O)CC1)CC1CCCO1 (stereo not given)	nt	nt	i	nt	nt	nt
NNC(=O)CSc1cccc2cccnc12	2%	5%	i	i	-13%	i
Cc1ccc2nc(C3CCCN3Cc3nc(CCC(C)C)no3)[nH]c2c1 (stereo not given)	-6%	-25%	i	i	-23%	6.5µM*
SMILES	ATXN2 expr inh	TGFb SMAD3 inh	ATXN viability	KB-3-1 cytotox	HepG2 viability	KB-V1 cytotox
CCc1ccc(-c2nc(CSCC(=O)N3CCN(c4ccccn4)CC3)c(C)o2)cc1	?	?	?	?	-30%	18µM*
CCn1c(C)nc2cc(C(=O)NNC(=O)c3ccc(C)cc3)ccc21	19%	3%	i	i	-2%	i
COc1cccc(OCCNc2cc(N3CCOCC3)ccc2[N+](=O)[O-])c1	47%	0%	i	i	-40%	9.2µM*
CCOc1ccc(C(=O)N2CCN(c3cccc(Cl)c3)CC2)cc1	nt	?	i	i	-48%	i
O=C(C1CCOC1)N1CCOc2ccc(CN3CCC(Oc4cccnc4)CC3)cc2C1 (stereo not given)	nt	nt	i	nt	nt	nt
CCOC(=O)c1c(-c2ccc(OC)cc2)csc1NC(=O)CNCc1ccco1	-4%	3%	?	i	-15%	10µM*
Cc1cc(C)cc(NC(=O)c2cc3c(=O)n(Cc4ccco4)ccc3nc2C)c1	nt	0%	nt	nt	-2%	nt
CCOCc1cnc(C)nc1NCC(=O)c1c(C)[nH]c2cc(C)ccc12	1%	0%	i	16µM*	-4%	i
COc1ccc(-n2ncc(Cl)c(Cl)c2=O)cc1	?	?	3.8µM*	5.2µM*	-30%	?
CNC(=O)Nc1cc(C(F)(F)F)cc(C(F)(F)F)c1	6%	0%	nt	i	-38%	i
Cc1ccc(S(=O)(=O)CC2CSc3nc4ccccc4n32)cc1 (stereo not given)	-16%	-15%	i	0.73µM*	2%	0.52µM*
CSc1ncc(CN2CCc3c([nH]c4ccccc34)C2c2cccc(C)n2)cn1 (stereo not given)	5%	1%	i	i	-1%	i
CCCC(O)(c1ccc(Cl)cc1)C(CN1CCOCC1)c1ccc(Cl)cc1 (stereo not given)	-31%	?	i	?	-55%	16µM*
COCCCNC(=O)c1c(N)n(/N=C/c2ccccn2)c2nc3ccccc3nc12	4%	-9%	i	i	1%	5.2µM*
COc1ccc(/C=N/Nc2nc(-c3cccc(S(=O)(=O)N4CCCC4)c3)cs2)cc1OC	-19%	-5%	?	i	1%	i
O=C1CC(c2ccccc2)Cc2nc(NCc3ccco3)ncc21 (stereo not given)	-5%	-18%	i	i	-21%	16µM*
O=C(Nc1cc(C(F)(F)F)cc(C(F)(F)F)c1)c1cc(Cl)ccc1O	0.86µM*	nt	nt	nt	nt	nt
COCC(=O)Nc1cc(C(=O)N2CCN(c3ccccc3)C(=O)C2)cc2nc(-c3ccccc3)n(C)c12	nt	nt	i	nt	nt	nt
O=C(Cn1c(=O)c2sccc2n(Cc2cccc([N+](=O)[O-])c2)c1=O)NCCc1ccccc1	-5%	?	i	i	-13%	8.2µM*
